In PubChem BioAssay AID2537 (National Center for Advancing Translational Sciences (NCATS), 2010):
Results filed as inconclusive are left out. Unmarked numbers belong to inactive results. The source made the active and inactive calls. Calls follow the shape of the dose curve; as a rule, active = well fitted inhibition curve with a large enough effect; inconclusive = small, poorly fitted or top-dose-only effect; inactive = no such curve, though single readings can be large or run the other way.

The compounds below were run against Polyunsaturated fatty acid lipoxygenase ALOX15B (Homo sapiens) (UniProt O15296) (assay: Confirmation qHTS Assay for Inhibitors of 15-hLO-2 (15-human lipoxygenase 2)). Settings: purified 15hLO-2, xylenol orange hydroperoxide absorbance; series mostly up to 57.1 µM; activity change, negative = inhibition: at the top concentration.
Method: Human lipoxygenase 15hLO-2 is a member of the closely related lipoxygenase family of enzymes which catalyze the site-specific oxidation of arachidonic acid to various hormone precursor molecules and as such is a candidate for drug development in a variety of disease areas, such as cancer and inflammation. Inhibition of 15hLO-2 activity was screened by utilizing arachidonic acid as a substrate. The extent of hydroperoxide product formation was measured by a secondary chromogenic reaction in which xylenol orange (XO, Sigma-Aldrich, cat. number 39,818-7) reacts with the ferric ions produced from the reaction between the hydroperoxide and ferrous ions. The Fe(III)-XO complex is characterized with red-shifted absorbance at 560 nm. A purified preparation of human 15hLO-2 was supplied by Professor Ted Holman, University of California, Santa Cruz. NIH Molecular Libraries Screening Centers Network [MLSCN] NIH Chemical Genomics Center [NCGC] MLSCN Grant: MH081283-01A1 PI Name: Holman, T.R., University of California, Santa Cruz
Assay Protocol: Buffer: 25 mM Hepes pH 7.5, 0.01% Triton X-100. Reagents/Controls: Buffer in columns 3 and 4 as negative control (no enzyme). Substrate solution: 45 uM arachidonic acid (Sigma-Aldrich, St. Louis, MO) final concentration dispensed throughout the plate. Enzyme: 50 nM 15hLO-2 final concentration in columns 1, 2, 5-48. Column 1 is neutral (100% activity). Column 2 contained pin-transferred titration of NDGA (nordihidroguaiaretic acid, Sigma-Aldrich, N 5023, top concentration 10 mM in DMSO, then 1:2 dilution in duplicate). (Dilution factor: 23 nL into 4 uL.) Chromogenic detection reagent (divalent iron/xylenol orange, Fe-XO): 200 uM xylenol orange plus 300 uM ferrous ammonium sulfate prepared freshly in 50 mM sulfuric acid. Assay Steps: Three uL of enzyme were dispensed to 1536-well Greiner black clear bottom plates. Compounds and controls (23 nL) were transferred via Kalypsys PinTool. The plates were incubated for 15 min at room temperature, and then 1 uL of substrate solution was added to start the reaction. After room temperature incubation for 90 minutes, 4 uL of Fe-XO solution was added to each well followed by a short spin (1000 rpm, 15 sec) and the plates were then incubated for 30 min. The absorbance at 405 and 573 nm were measured using ViewLux (Perkin-Elmer) High-throughput CCD imager and absorbance protocol settings. The 573-to-405 absorbance ratio was used to compute reaction progress.

Sequence of Polyunsaturated fatty acid lipoxygenase ALOX15B (Homo sapiens) (O15296 whole entry, looked up): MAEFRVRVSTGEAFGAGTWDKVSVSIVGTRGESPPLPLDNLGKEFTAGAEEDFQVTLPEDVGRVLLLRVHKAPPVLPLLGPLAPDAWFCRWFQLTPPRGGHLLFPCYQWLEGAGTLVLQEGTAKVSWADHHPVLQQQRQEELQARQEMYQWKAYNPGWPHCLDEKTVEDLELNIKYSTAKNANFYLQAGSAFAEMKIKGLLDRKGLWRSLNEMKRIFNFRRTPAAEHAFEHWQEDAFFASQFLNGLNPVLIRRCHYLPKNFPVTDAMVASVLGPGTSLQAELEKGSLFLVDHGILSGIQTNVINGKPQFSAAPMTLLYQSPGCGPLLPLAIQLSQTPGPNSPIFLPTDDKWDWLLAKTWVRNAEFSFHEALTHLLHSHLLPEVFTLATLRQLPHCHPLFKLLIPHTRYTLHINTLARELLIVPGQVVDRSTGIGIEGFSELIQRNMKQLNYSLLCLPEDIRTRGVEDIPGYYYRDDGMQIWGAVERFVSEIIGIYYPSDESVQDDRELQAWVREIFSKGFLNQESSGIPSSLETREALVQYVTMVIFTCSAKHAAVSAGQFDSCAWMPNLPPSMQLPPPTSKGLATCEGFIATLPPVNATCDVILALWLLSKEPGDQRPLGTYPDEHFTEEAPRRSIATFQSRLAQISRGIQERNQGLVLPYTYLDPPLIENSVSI

Row | SMILES | activity change, negative = inhibition [%] | Potency
1 | O=C(CC1C(=O)N(c2ccc(Cl)cc2)C(=S)N1CCc1ccncc1)Nc1ccc(F)cc1 (configuration not stated) | 5.96 | 
2 | CC1=CC(C)(C)Nc2ccc(OC(=O)CN3C(=O)c4cccc5cccc(c45)C3=O)cc21 |  | 12.6 µM (active)
3 | Cc1c(N/C=C/C(=O)c2cccs2)c(=O)n(-c2ccccc2)n1C | -9.11 | 
4 | Cc1cc(/C=N/NC(=O)Cn2c3ccccc3c(=O)c3ccccc32)c(C)n1-c1ccccc1 |  | 7.08 µM (active)
5 | O=C(Nc1nnc(-c2ccco2)s1)C1CCCCC1 |  | 1 µM (active)
6 | Oc1ccc2ccccc2c1CNc1cnc2ccccc2c1 | -10.2 | 
7 | CN(C)CCC(=O)c1ccc(Cl)cc1 | -28.3 | 
8 | COc1ccc(C(C[N+](=O)[O-])c2c(-c3ccccc3)cc3ccccn23)c(OC)c1 (configuration not stated) | -11 | 
9 | CN1CCN(C(c2cccnc2)c2ccc3cccnc3c2O)CC1 (configuration not stated) | 0.164 | 
10 | O=C(Nc1nc2n(n1)C(c1ccccc1)CC(c1ccc(Cl)cc1)N2)c1ccco1 (configuration not stated) | 20.6 | 
11 | Cc1ccc(C)c(NC(=S)NNC(=O)c2csc3c2CCC(C)C3)c1 (configuration not stated) | -44.7 | 
12 | COc1ccc(NC(=O)CSc2nc(O)cc(=O)n2-c2ccccc2OC)cc1 | -4.58 | 
